The values below come from PubChem BioAssay AID624351 (Southern Research Specialized Biocontainment Screening …, 2012).

Screen size: about 2,400 compounds; about 1,400 (58%) were called active. The set was probably picked from earlier hits. The list shows a part of the results. Unmarked numbers belong to inactive results.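 The calls were made as follows: active = inhibition of 30% or more at any tested dose; inconclusive = primary hits over the limit that were never retested; inactive = the rest.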

The assay is described as follows: ADP Hunter readout inhibition without MgcRacGAP – biochemical, coupled enzyme counter-screen, artefact control for MgcRacGAP inhibitor project, dose response (AID 624351).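 Also: signal is the ADP detection kit reading of free GDP without any GAP enzyme.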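 As to inhibition: 0% = median positive control wells and 100% = median negative control wells.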 Particulars: fluorescence, no MgcRacGAP; series mostly up to 80 µM; inhibition: at the top concentration. (The purpose of a counterscreen is to sort out artefacts and off-target activity.)
`Cc1cc(C)cc(NC(=O)C(NCCN2CCOCC2)c2ccccc2)c1` (configuration not stated): the “inhibition” value was 29.4%.
Same read-out and setting: next, `C[n+]1ccc(/C=C/c2ccccc2O)c2ccccc21`: 5.2%.
As for `C[n+]1c(-c2ccccc2)cc2c(=Cc3ccc([N+](=O)[O-])cc3)c3ccccc3n21`, the “inhibition” value was 5.28%.
For the compound `CN=C1S/C(=C\c2ccc(O)c(Br)c2)C(=O)N1C`, the IC50 was 45.8 µM (active).
On the same count and under the same terms, then `Nc1ccc2c(c1)Cc1cc(N)c(Br)cc1-2`, with 7.05 µM (active); and `O=[N+]([O-])c1cc([N+](=O)[O-])c2nonc2c1Nc1ccc(O)cc1`, with 44.7 µM (active).
In the case of `COc1cc2c(cc1OC)C(/C=C/c1ccco1)=NCC2`, the “inhibition” value is 3.65%.
Turning to `Cc1cc(C)n(CCC(=O)N/N=C/c2ccc(O)cc2)n1`, the IC50 is 74.1 µM (active).
As to `O=C(COc1ccccc1C(=O)N/N=C\c1ccc(O)c(O)c1)N/N=C/c1ccc(O)c(O)c1`, the IC50 is 28.8 µM (active).
As to `O=C(CNCc1ccc(Cl)cc1)Nc1ccc2c(c1)OCCO2`, the “inhibition” value was 14.6%.
As to `COc1ccc(NC2=NCCC2)cc1`, the “inhibition” value was 17.6%.
On the same count and under the same terms, then `O=C(/C=C/Nc1ccc(Nc2ccccc2)cc1)c1cccs1`, with 23.6%.
In the case of `CCc1ccc(NC(=O)CNCc2ccc(OC)c(OC)c2)cc1`, the “inhibition” value is 17.8%.
Turning to `N#CC1=C(N)NC(=S)C(C(N)=O)C1c1ccc([N+](=O)[O-])cc1` (configuration not stated), the “inhibition” value was -6.08%.
Still for that read-out and setting: next, `CCN1/C(=C\c2ccc3ccccc3[n+]2CC)Sc2cc(C)ccc21`: 11.5%.
As for `CCOC(=O)C1CCN(Cc2ccc(-c3ccccc3)cc2)CC1`, the “inhibition” value is 9.78%.
`COc1cc2c(cc1NCc1ccc3c(c1)OCO3)oc1ccccc12`: the “inhibition” value is 13.4%.
For the compound `CC1N(C)c2cccc3cccc(c23)N1C`, the IC50 was 21 µM (active).
With `Cc1cc(C)c(OCC(O)CN2CCN(C(=O)c3ccccc3)CC2)c(C)c1` (configuration not stated), the “inhibition” value is 15.7%.
The same measure, in the same setting: next, `Cn1c(-c2ccccc2)cnc1NCc1ccc(-c2ccccc2)cc1`: 25.8%.
Take `COc1cc(/C=N/Nc2nncn2/N=C/c2ccc(O)c(OC)c2)ccc1O`: the IC50 is 39 µM (active).
Consider `CCCCCC(=O)Nc1cc(S(=O)(=O)O)cc2cc(S(=O)(=O)O)cc(O)c12`, for which the “inhibition” value is 17.7%.
On the same count and under the same terms, then `CC(=O)C1=C(O)C(=O)N(c2ccc(O)cc2)C1c1ccccc1[N+](=O)[O-]` (configuration not stated), with 22.4%.
Regarding `COc1cccc2c3cccc(OC)c3c3[nH]cnc3c12`, the “inhibition” value is 9.71%.
`COc1cc(C(C[N+](=O)[O-])c2c(N)n(C)c(=O)n(C)c2=O)ccc1O` (configuration not stated): the “inhibition” value is 28.1%.
As for `COc1cc(/C=C/C(=O)OCC(=O)N2CCN(C(=O)c3ccco3)CC2)ccc1O`, the IC50 was 33.8 µM (active).
Same read-out and setting: next, `C=CCn1c(=O)/c(=C/c2ccc(O)cc2)s/c1=C(/C#N)c1nnc2n1CCCCC2`: 58.7 µM (active); `COc1cc(/C=N\NC(=O)c2c(C)nc3cc(C)ccn23)ccc1O`: 50.4 µM (active).
Same read-out and setting: next, `COc1ccc(O/C(=N\S(=O)(=O)c2ccccc2)c2ccccc2)cc1`: 46.1 µM (active).
With `Cc1nc2ncccn2c1-c1csc(Nc2ccc(O)cc2)n1`, the IC50 was 11.1 µM (active).
On the same count and under the same terms, then `CCOc1ccc(NCc2cccn2-c2nnc(N3CCC(C(=O)NCCCN4CCCCC4)CC3)s2)cc1`, with 68.9 µM (active); and `OCCN(CCO)c1ccc2ccccc2c1`, with 65 µM (active).
Still for that read-out and setting: next, `CCc1ccc(O)c(N=Cc2cccc(C)c2O)c1`: 50.5 µM (active).
Consider `COc1ccc2c(c1)c(C(=O)N/N=C/c1ccc(O)c(O)c1)c(C)n2C`, for which the IC50 is 22 µM (active).
In the case of `Cc1ccc2c(c1)[nH]c1c(N3CCN(Cc4ccccc4)CC3)ncnc12`, the IC50 is 45.1 µM (active).
On to `Cc1nc(S/C(=C\c2ccc(-c3ccc(C(=O)O)c(Cl)c3)o2)C(=O)O)n[nH]1`, for which the “inhibition” value is 8.4%.
Consider `Nc1ccc(N=Nc2ccc(O)cc2)c(N)n1`, for which the IC50 is 10.2 µM (active).
As to `COc1ccc(CNc2ccc(N3CCN(C(C)=O)CC3)cc2)cc1OC`, the IC50 was 15.1 µM (active).
Consider `COc1ccccc1-c1cn[nH]c1-c1ccc(O)cc1O`, for which the IC50 is 51.4 µM (active).
On to `N=C(N)c1ccc(/C=C/c2ccc(C(=N)N)cc2O)cc1`, for which the “inhibition” value was 11.6%.
Turning to `O=C(c1ccccc1)N1CCN(C2CCCCC2)CC1`, the “inhibition” value is 14.7%.
Take `CN(C)/N=C/c1ccc(OC(=O)c2cccc([N+](=O)[O-])c2)cc1`: the “inhibition” value was -2.18%.
Same read-out and setting: then `Cn1ccc(=Nc2ccc(NC(=O)c3ccc(N=c4ccn(C)c5ccc([N+](=O)[O-])cc45)cc3)cc2)cc1`, with 6.89%.
With `Nc1ccc(N2CCN(C(=O)c3cccs3)CC2)cc1`, the IC50 is 22.1 µM (active).
The same measure, in the same setting: then `CN(C)c1ccc(N=c2sc3ccccc3n2C)cc1`, with 26.7 µM (active); and `O=C(c1ccc(OCCN2CCCCC2)cc1)c1c(-c2ccc(O)cc2)sc2cc(O)ccc12`, with 31.6 µM (active); and `CCN=C1S/C(=C\c2ccc(O)c(OCC)c2)C(=O)N1CC`, with 39 µM (active).
For the compound `COC(=O)c1cc(NCc2ccccc2F)ccc1N1CCOCC1`, the “inhibition” value was 24.7%.
Same read-out and setting: then `O=C1C(=Cc2ccco2)CCC1=Cc1ccco1`, with -16.6% [at 10 µM].
Consider `O=C(Nc1ccc(Nc2ccccc2)cc1)C1CC1`, for which the IC50 is 55.9 µM (active).
Same read-out and setting: then `COc1cc(/C=N/NC(=O)CN(Cc2ccccc2)S(=O)(=O)c2ccc3c(c2)OCCO3)ccc1O`, with 73 µM (active); and `CN=c1scc(-c2ccco2)n1/N=C/c1ccc(O)c(O)c1`, with 43.9 µM (active).
Consider `C[C@H]1CCC/C=C/[C@@H]2C[C@H](O)C[C@H]2[C@H](O)[C@H](S(=O)c2ccc(O)cc2)CC(=O)O1` (some centres not stated), for which the “inhibition” value is 24.2%.
On to `N#CC1=C(S)N(c2ccc(F)cc2)C(c2cccs2)NC1=O` (configuration not stated), for which the “inhibition” value was 7.33%.
Take `Cc1ccc(S(=O)(=O)Oc2ccc(/C=C3/C(=N)N4C(=NC3=O)SN=C4S(C)(=O)=O)cc2)cc1`: the “inhibition” value is 4.36%.
With `COc1ccc(C)cc1NCc1cccc(OC)c1OC`, the IC50 is 70.3 µM (active).
Consider `O=C(O)c1ccc(S(=O)(=O)c2ccc3c(c2)C(=O)N(NC(=O)c2cccnc2)C3=O)cc1`, for which the “inhibition” value was 2.35%.
For `COc1cccc(/C=C2\C(=O)C(=O)c3ccccc32)c1`, the “inhibition” value is -1.01%.
For the compound `COc1ccc(CN(C)CC(=O)Nc2ccc(Cl)cc2C(F)(F)F)c(OC)c1`, the “inhibition” value is 15.9%.
For `O=C(CNCc1ccccn1)Nc1cc(C(F)(F)F)ccc1N1CCOCC1`, the “inhibition” value is 15.5%.
As to `Oc1ccc(Nc2ccnc3cc(Cl)ccc23)cc1`, the IC50 is 26.3 µM (active).
For `COc1cc(/C=N/N=C2\CC3CCC2(C)C3(C)C)ccc1O` (configuration not stated), the IC50 was 45.7 µM (active).
Regarding `O=c1c2ccccc2sn1-c1cccc(Cl)c1`, the “inhibition” value is 17.9%.
On to `COc1cc(-c2nc3ccccc3s2)ccc1O`, for which the IC50 is 18.2 µM (active).
The same measure, in the same setting: next, `Oc1ccc(N=Cc2cc(Br)c(N3CCOCC3)o2)cc1`: 64.7 µM (active); `Cc1nc(Cc2nnc(SCC(=O)N3CCN(c4ccc(O)cc4)CC3)o2)cs1`: 30.6 µM (active); `CC(=O)Nc1cccc2cc(O)ccc12`: 35.8 µM (active).
For the compound `COc1ccc(-n2sc3ccccc3c2=O)cc1`, the “inhibition” value is 10.5%.
Take `CN(C)c1ccc2cc(S(=O)(=O)O)cc(O)c2c1`: the IC50 was 75 µM (active).
Take `O=C(CCCC(=O)c1ccccc1)Nc1ccc(O)cc1`: the IC50 is 18.2 µM (active).
`O=C1C2C3C=CC(CC3)C2C(=O)N1/N=C/c1ccc(O)c(O)c1` (configuration not stated): the IC50 was 64.1 µM (active).
Consider `COc1ccccc1NS(=O)(=O)c1cc(N)ccc1N1CCCC1`, for which the half-maximal inhibitory concentration (IC50) was 75.2 µM (active).
`O=C1C=CC(=O)N1c1ccc(Nc2ccccc2)cc1`: the IC50 was 34 µM (active).
`N#C/C(=C\c1ccc(N2CCOCC2)o1)c1nc2ccccc2[nH]1`: the IC50 is 13.5 µM (active).
The same measure, in the same setting: then `COc1ccc(NC(=O)c2cccc(-c3ccc(O)cc3)c2)cn1`, with 41.2 µM (active).
With `CN(C)c1ccc2c(c1)C(=NO)c1ccccc1-2`, the IC50 is 42.8 µM (active).
The same measure, in the same setting: then `COc1cc(/C=N/NC(=O)c2nc(-c3ccccc3)n(-c3ccccc3)n2)ccc1O`, with 41.9 µM (active).
Still for that read-out and setting: then `CCOc1cc(/C=N/NC(=O)CSc2cccc3cccnc23)ccc1O`, with 36.7 µM (active).
As to `CCOc1cc(/C=N/n2cnnc2)ccc1O`, the IC50 was 34 µM (active).
Take `CCOc1cc(CN2CCN(C(=O)CC(C)C)CC2)ccc1OC`: the “inhibition” value was 19%.
As for `Cc1ccc(OCCCCNC(C)(C)C)c([N+](=O)[O-])c1`, the “inhibition” value is 20.2%.
Take `CN(C)c1ccc(/C=N\Nc2ccccn2)cc1`: the IC50 was 33.4 µM (active).
Still for that read-out and setting: then `FC(F)(F)c1cccc(N2CCC(N=CN3CCCCCC3)=N2)c1`, with 50 µM (active).
For the compound `CCOc1cc(/C=N\n2nnnc2N)ccc1O`, the IC50 is 45.1 µM (active).
Same read-out and setting: next, `COC1=C/C(=C/c2c(N)n3cc(C)sc3nc2=O)C=CC1=O`: 82 µM (active); `COc1cc(/C=N/NC(=O)CNc2n[nH]c(=O)[nH]c2=O)ccc1O`: 39.7 µM (active).
For `COc1ccc(NC(=O)c2ccc(NC(=O)CN3CCN(c4ccc(O)cc4)CC3)cc2)cc1`, the IC50 is 76.7 µM (active).
As to `Cc1ccc(OCCN2CCN(C)CC2)c([N+](=O)[O-])c1`, the “inhibition” value was 19.3%.
For `CN(C(=S)NC(=O)C1CC1)c1ccc(O)cc1`, the “inhibition” value is 3.76%.
For `O=C1/C(=C\c2ccco2)CCC/C1=C\c1ccco1`, the “inhibition” value is -14%.
Take `Cc1ccc2nc(N(CCCN(C)C)C(=O)c3ccc4ncsc4c3)sc2c1`: the “inhibition” value is 4.64%.
As to `O=C(O)c1ccc(-c2ccc(/C=c3/sc4nc5ccccc5n4c3=O)o2)cc1Cl`, the “inhibition” value is 7.6%.
As for `COc1cc(/C=C/C(=O)OCC(=O)Nc2cc(S(=O)(=O)N3CCCCC3)ccc2C)ccc1O`, the IC50 is 60.2 µM (active).
In the case of `Oc1ccc(/C=N/Nc2nccnc2Cl)c(O)c1`, the IC50 was 12.8 µM (active).
As to `CCN(CC)CCOc1ccc2c(c1)C(=NNC(=O)c1ccccn1)c1cc(OCCN(CC)CC)ccc1-2`, the “inhibition” value was 25.5%.
`CC1CN(CCCCOc2ccc(Cl)c3ccccc23)CC(C)O1` (configuration not stated): the “inhibition” value is 11.3%.
Turning to `C/C(=C\C(=O)c1ccccc1)Nc1ccc(O)cc1`, the IC50 was 19.2 µM (active).
On the same count and under the same terms, then `O=C(CNC(=O)c1cccs1)N/N=C/c1ccc(O)cc1O`, with 60.5 µM (active); and `C=CCc1cc(C=Nc2ccc(N3CCOCC3)cc2)cc(OCC)c1O`, with 14.6 µM (active); and `O=C(c1ccccc1)c1coc2ccc(O)c(Cl)c12`, with 77.5 µM (active).
With `O=C(Nc1ccccn1)c1ccc2ccccc2c1O`, the IC50 was 78.1 µM (active).
Same read-out and setting: next, `COc1ccc(N=C2NC(=O)/C(=C/c3ccc(O)c(OC)c3)S2)cc1`: 24.1 µM (active).

What is called inhibition is the drop in the measured response relative to a control, in per cent. A word on the IC50: it is the midpoint of a concentration-inhibition curve.
